Here are results for 60 compounds from PubChem BioAssay AID1903 (Southern Research Specialized Biocontainment Screening …, 2009).

The whole screen tested about 310,000 compounds, of which about 1,200 (0.39%) were called active. Only a sample is shown. Entries with a potency or affinity are not part of this list. A number with no mark means an inactive call. How the calls were made is not given here.

The target of this experiment is Large T antigen (Simian virus 40) (UniProt P03070). The experiment in a line: TAg ATPase/helicase activity blockers – biochemical (AID 1903). Particulars: SV40 large T antigen ATPase/helicase inhibition assay; at 20 µM; active compounds read high.
Large T antigen (Simian virus 40), sequence (P03070 whole entry, looked up): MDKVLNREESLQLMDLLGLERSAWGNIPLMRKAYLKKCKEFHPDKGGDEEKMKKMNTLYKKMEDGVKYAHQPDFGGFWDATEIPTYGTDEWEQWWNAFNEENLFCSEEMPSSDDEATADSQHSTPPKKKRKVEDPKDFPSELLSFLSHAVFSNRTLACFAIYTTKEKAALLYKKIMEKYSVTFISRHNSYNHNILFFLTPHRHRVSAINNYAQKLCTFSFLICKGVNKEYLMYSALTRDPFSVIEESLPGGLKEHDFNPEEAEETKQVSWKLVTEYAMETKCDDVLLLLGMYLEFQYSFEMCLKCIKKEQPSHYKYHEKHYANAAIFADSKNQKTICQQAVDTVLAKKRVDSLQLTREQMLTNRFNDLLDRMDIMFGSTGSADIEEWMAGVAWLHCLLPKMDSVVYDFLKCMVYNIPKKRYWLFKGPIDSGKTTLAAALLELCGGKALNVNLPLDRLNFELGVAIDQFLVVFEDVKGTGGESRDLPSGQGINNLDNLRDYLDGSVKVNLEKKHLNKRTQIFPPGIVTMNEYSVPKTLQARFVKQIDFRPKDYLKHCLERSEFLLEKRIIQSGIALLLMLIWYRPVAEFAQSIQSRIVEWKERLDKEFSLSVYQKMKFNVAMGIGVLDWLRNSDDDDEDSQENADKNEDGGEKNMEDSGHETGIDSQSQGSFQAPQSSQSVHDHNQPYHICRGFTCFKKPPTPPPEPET
Usually inhibition stands for the relative decrease from the control value, in per cent. On to `COc1cc([N+](=O)[O-])ccc1NC(=O)Nc1cnccn1`, for which the inhibition is 13.4%.
Regarding `Cc1[nH]n(-c2ccccc2)c(=O)c1C=Nc1ccc2[nH]c(=O)[nH]c2c1`, the inhibition is 19.5%.
For `Nc1ccc(CCS(N)(=O)=O)cc1` the value was 2.24%; for `CCc1ccc(S(=O)(=O)NCC(O)COc2ccc(OC)cc2)cc1` (stereo not given), 1.57%.
With `O=C(Oc1coc(CSc2ncccn2)cc1=O)c1ccccc1[N+](=O)[O-]`, the inhibition was 18.4%.
Turning to `Cc1ccc2c3c(c(SCC(=O)Nc4nccs4)nc2c1)CCCC3`, the inhibition was -1.03%.
`Cn1c(-c2ccccc2[N+](=O)[O-])[n+](C)c2ccccc21`: the inhibition is 11.2%.
For `Cc1cc(/C=C2\C(=N)N3N=C(CC(=O)N4CCOCC4)SC3=NC2=O)c(C)n1-c1ccccc1` the value was 11.9%.
With `CCOC(=O)C1CC2CC(C1)CN(C(=O)C1CCCCC1)C2` (stereo not given) the figure was 1.74%.
As to `C/C(=N\Nc1ccc([N+](=O)[O-])cc1)c1ccc(O)cc1`, the inhibition is 23.8%.
In the case of `O=[N+]([O-])c1ccccc1N=Nc1ccc(O)cc1`, the inhibition is 16.2%.
With `[O-]/C(=C(\C(=S)NCc1ccco1)[n+]1ccccc1)c1ccccc1Br`, the inhibition is 20.6%.
As for `CS(=O)(=O)c1ccc(Cl)c(NC(=O)CCNC(=O)c2ccco2)c1`, the inhibition was 1.63%.
For `CC(C)c1nnc(NC(=O)CCC(=O)N2CCC(Cc3ccccc3)CC2)s1` the value was 16.2%; for `CC(C)CN1C(=O)c2ccc(C(=O)Nc3ccccn3)cc2C1=O`, 3.11%.
With `C=CCN1CC(c2nc3ccccc3n2CCOc2ccccc2)CC1=O` (stereo not given) the figure was -0.56%.
For `CN(C)/N=C/c1ccc(N2CCOCC2)cc1`, the inhibition is 16.2%.
`CN(CC(=O)Nc1ccc(N2CCOCC2)cc1)CC(=O)Nc1ccc(N2CCOCC2)cc1`: the inhibition was 21.6%.
As to `CN(C)C(CNc1ccc(S(C)(=O)=O)cc1[N+](=O)[O-])Cc1ccccc1` (stereo not given), the inhibition is -5.33%.
As to `CCOC(=O)/C(C#N)=C/Nc1ccccc1NS(=O)(=O)c1ccc(C)c(C)c1`, the inhibition is 9.42%.
For `COc1cc2c(cc1NC(=S)Nc1cccc3ccccc13)oc1ccccc12` the value was 29.9%; for `CNC(=S)Nc1cc2oc3ccccc3c2cc1OC`, 18.4%; for `CN(C)/C=C(\C#N)C(N)=C(C#N)C#N`, -3.37%.
For the compound `N#CC(=Cc1ccc(O)cc1)C(N)=C(C#N)C#N`, the inhibition was 8.06%.
For `O=C(N/N=C/C1CC=CCC1)c1cc(Br)ccc1O` (stereo not given) the value was 1.73%.
`C=C1C(=O)O[C@@H]2C[C@@H](C)[C@@H]3C=CC(=O)[C@@]3(C)[C@@H](OC(C)=O)[C@H]12`: the inhibition is 35.6%.
For `CC(=O)O[C@@H]1[C@H]2[C@@H](C[C@@H](C)[C@@H]3C=CC(=O)[C@@]13C)OC(=O)[C@@H]2C` the value was 11.5%.
Take `CCOc1cc(/C=C(\C#N)C(N)=O)ccc1OCc1c(C)no[n+]1[O-]`: the inhibition was 10.9%.
For `COc1ccccc1Oc1ccc(NC(=O)c2ccc(Cl)cc2)cc1` the value was 6.92%; for `CS(=O)(=O)c1ccc(N)cc1`, -0.19%; for `CS(=O)(=O)c1ccc2nc(N)sc2c1`, 0.3%.
For `CC(C)OC(=O)NC(Nc1ccccc1C(=O)O)(C(F)(F)F)C(F)(F)F` the value was 6.18%; for `Cc1ccc(C(=O)N[C@H](C(=O)Nc2sccc2C(N)=O)C(C)C)cc1`, -5.98%; for `COc1ccc(OCc2nn3c(-c4cccc(OC)c4)nnc3s2)cc1`, 8.77%.
For `O=C1/C(=C/c2cccnc2)SC(=S)N1Nc1ccccc1` the value was 29.5%.
Regarding `O=C(O)c1ccc(/C=C2\SC(=S)N(Nc3ccccc3)C2=O)cc1`, the inhibition is 32.2%.
With `CC(/C=N/NC(=O)c1sc(N)nc1C)=C\c1ccccc1` the figure was 17.8%.
With `CC1=C(C#N)C(=O)NC(=O)/C1=C\c1ccc(-c2ccc(C)cc2[N+](=O)[O-])o1`, the inhibition is 33.3%.
With `Cc1cc(C(=O)O)ccc1-c1ccc(/C=C2\NC(=O)N(Cc3ccc(F)cc3)C2=O)o1`, the inhibition was 37.5%.
For `O=[N+]([O-])c1ccccc1-c1ccc(/C=N/n2cnnc2)o1` the value was 14.3%; for `NS(=O)(=O)c1ccc(-c2ccc(/C=C3\C(=O)Nc4cc(Cl)ccc43)o2)cc1`, -8.34%.
With `CC1=C(C#N)C(=O)NC(=O)/C1=C\c1ccc(-c2cc(C)c(C)cc2[N+](=O)[O-])o1` the figure was 17.5%.
With `Cc1ccc(-c2ccc(/C=C3/NC(=O)NC3=O)o2)cc1[N+](=O)[O-]` the figure was 28.5%; with `O=C(COc1cccc(NC(=O)c2ccccc2)c1)c1ccccc1`, 5.06%; with `CCN(C(=O)CN1CCOCC1)c1c(N)n(Cc2ccccc2)c(=O)[nH]c1=O`, 7.23%.
For `Cc1ccc(S(=O)(=O)NCCNC(=O)CN2CCCC2)cc1`, the inhibition is 0.78%.
For `CC1(C)CC(=O)N(CC(=O)N2CCN(c3ncccn3)CC2)c2ccccc2S1(=O)=O`, the inhibition was -1.17%.
For `O=C(NNc1c(Cl)cccc1Cl)c1c(F)cccc1Cl` the value was 9.15%; for `COC(=O)[C@@]12CCCN1[C@H](c1ccc(-c3ccc(F)cc3)cc1)[C@H]1C(=O)N(C)C(=O)[C@H]12`, 5.03%.
With `Cc1ccc(S(=O)(=O)NC(=O)N(CCC#N)Cc2ccccc2)cc1` the figure was 10.3%.
As for `CC(C)(C)/C(O)=C/c1nc2ccccc2oc1=O`, the inhibition was 29.2%.
Take `Cc1ccc(/C(O)=C/c2nc3cc(C)ccc3oc2=O)cc1`: the inhibition was 14.5%.
In the case of `COc1ccc(-c2nc(NC(=O)CSCCO)sc2C)cc1`, the inhibition was 22.1%.
With `O=C1C(O)=C(O)C(=O)c2ccccc21` the figure was 5.58%; with `O=S1(=O)N=C(SCCO)c2ccccc21`, -3.68%; with `CCOc1ccc(NC(=S)N(CCN2CCOCC2)Cc2ccc3c(c2)CCCN3CC)cc1`, 18.7%.
For `CCCc1cc(-c2[nH]ncc2-c2ccc(C(=O)OCC)o2)c(O)cc1O` the value was 18.2%; for `CCOC(=O)c1[nH]nc(-c2c(O)cc(C)cc2O)c1-c1csc(C)n1`, 6.85%.
With `CCCc1cc2c(=O)c(-c3cscn3)c(C(=O)OCC)oc2cc1O`, the inhibition was 2.58%.
For `CCOC(=O)c1oc2cc(O)c(CC)cc2c(=O)c1-c1cscn1` the value was 7.73%.
